# Laboratory results as given in the supplement of paper PMC4466140.
# Biological target: CaNbp2
# Assay: SPOT peptide array binding signal intensity (averaged, normalized) (arbitrary units (background-subtracted, floor 0; scale differs between SH3 domains)); higher = stronger binding of the SH3 domain to the peptide
# Outline: (§1)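 Binding signal is given in arbitrary units that differ between domains and is the normalized, background-subtracted spot intensity averaged across replicates. Each GST-SH3 fusion from one of four yeast species was made in E. coli BL21(DE3), purified on glutathione Sepharose and incubated at 10 μg/ml overnight at 4°C on cellulose-bound synthetic 15-mer peptides in which cysteines were replaced by serines. Detection used anti-GST antibody, an HRP anti-mouse secondary and luminol, followed by imaging and Genespotter quantification.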
row,Binder,SPOT peptide array binding signal intensity
1,MSPLGAPPPPPHKDH,≤ 0

# Biological target: CaRvs167
# Assay: as above
# Outline: as §1
row,Binder,SPOT peptide array binding signal intensity
1,MSPLGAPPPPPHKDH,0.833

# Biological target: CaRvs167-3
# Assay: as above
# Outline: as §1
row,Binder,SPOT peptide array binding signal intensity
1,MSPLGAPPPPPHKDH,≤ 0

# Biological target: CaSho1
# Assay: as above
# Outline: as §1
row,Binder,SPOT peptide array binding signal intensity
1,MSPLGAPPPPPHKDH,≤ 0

# Biological target: CaSla1-D1-D2
# Assay: as above
# Outline: as §1
row,Binder,SPOT peptide array binding signal intensity
1,MSPLGAPPPPPHKDH,≤ 0

# Biological target: CaSla1-D3
# Assay: as above
# Outline: as §1
row,Binder,SPOT peptide array binding signal intensity
1,MSPLGAPPPPPHKDH,≤ 0

# Biological target: ScAbp1
# Assay: as above
# Outline: as §1
row,Binder,SPOT peptide array binding signal intensity
1,MSPLGAPPPPPHKDH,≤ 0

# Biological target: ScBbc1
# Assay: as above
# Outline: as §1
row,Binder,SPOT peptide array binding signal intensity
1,MSPLGAPPPPPHKDH,≤ 0

# Biological target: ScBem1-D1
# Assay: as above
# Outline: as §1
row,Binder,SPOT peptide array binding signal intensity
1,MSPLGAPPPPPHKDH,≤ 0

# Biological target: ScBzz1-D1
# Assay: as above
# Outline: as §1
row,Binder,SPOT peptide array binding signal intensity
1,MSPLGAPPPPPHKDH,1.5

# Biological target: ScBzz1-D2
# Assay: as above
# Outline: as §1
row,Binder,SPOT peptide array binding signal intensity
1,MSPLGAPPPPPHKDH,1

# Biological target: ScCyk3
# Assay: as above
# Outline: as §1
row,Binder,SPOT peptide array binding signal intensity
1,MSPLGAPPPPPHKDH,≤ 0

# Biological target: ScFus1
# Assay: as above
# Outline: as §1
row,Binder,SPOT peptide array binding signal intensity
1,MSPLGAPPPPPHKDH,≤ 0

# Biological target: ScHof1
# Assay: as above
# Outline: as §1
row,Binder,SPOT peptide array binding signal intensity
1,MSPLGAPPPPPHKDH,≤ 0

# Biological target: ScHse1
# Assay: as above
# Outline: as §1
row,Binder,SPOT peptide array binding signal intensity
1,MSPLGAPPPPPHKDH,≤ 0

# Biological target: ScLsb1
# Assay: as above
# Outline: as §1
row,Binder,SPOT peptide array binding signal intensity
1,MSPLGAPPPPPHKDH,≤ 0

# Biological target: ScLsb2
# Assay: as above
# Outline: as §1
row,Binder,SPOT peptide array binding signal intensity
1,MSPLGAPPPPPHKDH,≤ 0

# Biological target: ScLsb3
# Assay: as above
# Outline: as §1
row,Binder,SPOT peptide array binding signal intensity
1,MSPLGAPPPPPHKDH,≤ 0

# Biological target: ScLsb4
# Assay: as above
# Outline: as §1
row,Binder,SPOT peptide array binding signal intensity
1,MSPLGAPPPPPHKDH,≤ 0

# Biological target: ScMyo3
# Assay: as above
# Outline: as §1
row,Binder,SPOT peptide array binding signal intensity
1,MSPLGAPPPPPHKDH,700

# Biological target: ScMyo5
# Assay: as above
# Outline: as §1
row,Binder,SPOT peptide array binding signal intensity
1,MSPLGAPPPPPHKDH,751

# Biological target: ScNbp2
# Assay: as above
# Outline: as §1
row,Binder,SPOT peptide array binding signal intensity
1,MSPLGAPPPPPHKDH,≤ 0

# Biological target: ScPex13
# Assay: as above
# Outline: as §1
row,Binder,SPOT peptide array binding signal intensity
1,MSPLGAPPPPPHKDH,≤ 0

# Biological target: ScRvs167
# Assay: as above
# Outline: as §1
row,Binder,SPOT peptide array binding signal intensity
1,MSPLGAPPPPPHKDH,2

# Biological target: ScSho1
# Assay: as above
# Outline: as §1
row,Binder,SPOT peptide array binding signal intensity
1,MSPLGAPPPPPHKDH,≤ 0

# Biological target: ScSla1-D1-D2
# Assay: as above
# Outline: as §1
row,Binder,SPOT peptide array binding signal intensity
1,MSPLGAPPPPPHKDH,≤ 0

# Biological target: ScSla1-D3
# Assay: as above
# Outline: as §1
row,Binder,SPOT peptide array binding signal intensity
1,MSPLGAPPPPPHKDH,≤ 0

# Biological target: SpAbp1-D1
# Assay: as above
# Outline: as §1
row,Binder,SPOT peptide array binding signal intensity
1,MSPLGAPPPPPHKDH,≤ 0

# Biological target: SpBbc1
# Assay: as above
# Outline: as §1
row,Binder,SPOT peptide array binding signal intensity
1,MSPLGAPPPPPHKDH,≤ 0

# Biological target: SpBzz1-D1
# Assay: as above
# Outline: as §1
row,Binder,SPOT peptide array binding signal intensity
1,MSPLGAPPPPPHKDH,324

# Biological target: SpBzz1-D2
# Assay: as above
# Outline: as §1
row,Binder,SPOT peptide array binding signal intensity
1,MSPLGAPPPPPHKDH,≤ 0

# Biological target: SpCyk3
# Assay: as above
# Outline: as §1
row,Binder,SPOT peptide array binding signal intensity
1,MSPLGAPPPPPHKDH,≤ 0

# Biological target: SpHof1
# Assay: as above
# Outline: as §1
row,Binder,SPOT peptide array binding signal intensity
1,MSPLGAPPPPPHKDH,1

# Biological target: SpHof1-2
# Assay: as above
# Outline: as §1
row,Binder,SPOT peptide array binding signal intensity
1,MSPLGAPPPPPHKDH,≤ 0

# Biological target: SpHof1-3
# Assay: as above
# Outline: as §1
row,Binder,SPOT peptide array binding signal intensity
1,MSPLGAPPPPPHKDH,0.5

# Biological target: SpHse1
# Assay: as above
# Outline: as §1
row,Binder,SPOT peptide array binding signal intensity
1,MSPLGAPPPPPHKDH,≤ 0

# Biological target: SpLsb1
# Assay: as above
# Outline: as §1
row,Binder,SPOT peptide array binding signal intensity
1,MSPLGAPPPPPHKDH,≤ 0

# Biological target: SpLsb4
# Assay: as above
# Outline: as §1
row,Binder,SPOT peptide array binding signal intensity
1,MSPLGAPPPPPHKDH,≤ 0

# Biological target: SpMyo1
# Assay: as above
# Outline: as §1
row,Binder,SPOT peptide array binding signal intensity
1,MSPLGAPPPPPHKDH,1060

# Biological target: SpNbp2
# Assay: as above
# Outline: as §1
row,Binder,SPOT peptide array binding signal intensity
1,MSPLGAPPPPPHKDH,≤ 0

# Biological target: SpPex13
# Assay: as above
# Outline: as §1
row,Binder,SPOT peptide array binding signal intensity
1,MSPLGAPPPPPHKDH,≤ 0

# Biological target: SpRvs167
# Assay: as above
# Outline: as §1
row,Binder,SPOT peptide array binding signal intensity
1,MSPLGAPPPPPHKDH,12.7

# Biological target: SpSla1-D1-D2
# Assay: as above
# Outline: as §1
row,Binder,SPOT peptide array binding signal intensity
1,MSPLGAPPPPPHKDH,≤ 0

# Biological target: SpSla1-D3
# Assay: as above
# Outline: as §1
row,Binder,SPOT peptide array binding signal intensity
1,MSPLGAPPPPPHKDH,≤ 0
